In the supplement of paper PMC4022240:
± gives the standard deviation.

T1: HaloTag-ATRX ADD domain (163-292)
T1 chain: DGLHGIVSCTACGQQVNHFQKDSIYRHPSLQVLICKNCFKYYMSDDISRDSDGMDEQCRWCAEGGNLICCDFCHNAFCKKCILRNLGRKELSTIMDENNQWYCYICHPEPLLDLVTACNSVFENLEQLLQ


Columns and labels:
Test in all cases: peptide microarray binding signal (635 nm), min-max normalized on array (fraction of array maximum); higher = stronger binding
[1] = target: T1, HaloTag-ATRX ADD domain (163-292)
How it was run: (§1)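 Within each library, mean intensities of triplicate spots were min-max scaled to give the binding signal. The spots were histone 13-mer peptide–cellulose conjugates on nitrocellulose with a Cy3 tracer, blocked overnight at 4°C. They were then probed for 1 h at 4°C using biotin-labelled HaloTag reader fusions (10 nM to 1 μM) with streptavidin-Alexa Fluor 647 or rabbit histone antibodies (1:10,000 to 1:2,000) with anti-rabbit Alexa 647, and scanned at 635 nm for signal and 532 nm for misprints on an Axon GenePix 4000B.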

[2] = target: HaloTag-ING2 PHD (mouse Ing2 200-280)
How it was run: as §1

[3] = target: anti-H3K4me3 antibody ab8580
How it was run: as §1

[4] = target: anti-H3K9me3 antibody ab8898
How it was run: as §1

[5] = peptide region: Unmod H3 variant, binder concentration: 50 nM
[6] = peptide region: Unmod H3 variant, binder concentration: 500 nM
[7] = peptide region: Unmod H3 variant, binder concentration: 10 nM
[8] = peptide region: Unmod H3 variant, binder concentration: 100 nM
[9] = peptide region: Unmod H3 variant, binder concentration: 1:2,000 dilution
[10] = peptide region: Unmod H3 variant, binder concentration: 1:10,000 dilution
[11] = peptide region: Unmod H2B variant, binder concentration: 50 nM
[12] = peptide region: Unmod H2B variant, binder concentration: 500 nM
[13] = peptide region: Unmod H2B variant, binder concentration: 10 nM
[14] = peptide region: Unmod H2B variant, binder concentration: 100 nM
[15] = peptide region: Unmod H2B variant, binder concentration: 1:2,000 dilution
[16] = peptide region: Unmod H2B variant, binder concentration: 1:10,000 dilution

Row | Binder | peptide microarray binding signal [1, 5] | peptide microarray binding signal [1, 6] | peptide microarray binding signal [2, 7] | peptide microarray binding signal [2, 8] | peptide microarray binding signal [3, 9] | peptide microarray binding signal [3, 10] | peptide microarray binding signal [4, 9] | peptide microarray binding signal [4, 10] | peptide microarray binding signal [1, 11] | peptide microarray binding signal [1, 12] | peptide microarray binding signal [2, 13] | peptide microarray binding signal [2, 14] | peptide microarray binding signal [3, 15] | peptide microarray binding signal [3, 16] | peptide microarray binding signal [4, 15] | peptide microarray binding signal [4, 16]
1 | ATGGVKKPHRYRP [Unmod H3 variant A T G G V K K P H R Y R P] | 0.00552 ± 0.0011 | 0.00938 ± 0.0008 | 0.00537 ± 0.00055 | 0.0186 ± 0.0068 | 0.000585 ± 3.7e-05 | 0.000456 ± 1.3e-05 | 0.000227 ± 7.1e-06 | 0.000461 ± 8.7e-06 |  |  |  |  |  |  |  | 
2 | VREIAQDFKTDLR [Unmod H3 variant V R E I A Q D F K T D L R] | 0.00495 ± 9.5e-05 | 0.0115 ± 0.00061 | 0.00853 ± 0.00018 | 0.0134 ± 0.00073 | 0.00247 ± 5.5e-05 | 0.00474 ± 0.00018 | 0.00248 ± 0.00019 | 0.00259 ± 9.2e-05 |  |  |  |  |  |  |  | 
3 | AIHAKRVTIMPKD [Unmod H3 variant A I H A K R V T I M P K D] | 0.00414 ± 0.00014 | 0.0132 ± 0.00021 | 0.00507 ± 0.00019 | 0.0196 ± 0.0021 | 0.000849 ± 2.3e-05 | 0.00211 | 0.000513 ± 1.3e-05 | 0.000692 ± 7.3e-06 |  |  |  |  |  |  |  | 
4 | TARKSTGGKAPRK [Unmod H3 variant T A R K S T G G K A P R K] | 0.00552 ± 0.00053 | 0.0118 ± 0.00044 | 0.00633 ± 0.00044 | 0.019 ± 0.0047 | 0.001 ± 4.5e-05 | 0.00114 ± 1.2e-05 | 0.000664 ± 1.2e-05 | 0.000923 ± 9.6e-06 |  |  |  |  |  |  |  | 
5 | VGLFEDTNLCAIH [Unmod H3 variant V G L F E D T N L C A I H] | 0.00179 ± 3.6e-05 | 0.0031 ± 4.8e-05 | 0.002686 ± 1.5e-05 | 0.00241 ± 4e-05 | 0.000472 ± 9.3e-06 | 0.000628 ± 6.7e-06 | 0.000287 ± 7.8e-06 | 0.000807 |  |  |  |  |  |  |  | 
6 | ALQEASEAYLVGL [Unmod H3 variant A L Q E A S E A Y L V G L] | 0.001818 ± 8.5e-06 | 0.00233 ± 5.1e-05 | 0.00292 ± 5.6e-05 | 0.00206 ± 7.3e-05 | 0.0004719 ± 4.7e-06 | 0.000799 ± 8.3e-06 | 0.000453 ± 1.5e-05 | 0.000634 |  |  |  |  |  |  |  | 
7 | ARTKQTARKSTGG [Unmod H3 variant A R T K Q T A R K S T G G] | 0.00445 ± 0.00012 | 0.00991 ± 0.00023 | 0.00824 ± 0.00015 | 0.01502 ± 0.00015 | 0.0014 ± 4.3e-05 | 0.00205 ± 7.6e-05 | 0.00101 ± 3.2e-05 | 0.00115 |  |  |  |  |  |  |  | 
8 | ATKAARKSAPATG [Unmod H3 variant A T K A A R K S A P A T G] | 0.00646 ± 0.00048 | 0.0104 ± 0.0015 | 0.00776 ± 0.00056 | 0.015 ± 0.0022 | 0.00119 ± 3.4e-05 | 0.001712 ± 1.6e-05 | 0.00142 ± 9.9e-05 | 0.00127 ± 1.3e-05 |  |  |  |  |  |  |  | 
9 | PFQRLVREIAQDF [Unmod H3 variant P F Q R L V R E I A Q D F] | 0.0275 ± 0.0017 | 0.0328 ± 0.0016 | 0.01385 ± 8.4e-05 | 0.0259 ± 0.0054 | 0.00315 ± 0.00022 | 0.00759 ± 0.00028 | 0.00316 ± 0.00013 | 0.00427 ± 5.7e-05 |  |  |  |  |  |  |  | 
10 | PGELAKHAVSEGT [Unmod H2B variant P G E L A K H A V S E G T] |  |  |  |  |  |  |  |  | 0.01009 ± 9.9e-05 | 0.0228 ± 0.001 | 0.0117 ± 0.00035 | 0.0287 ± 0.0019 | 0.0133 ± 0.0011 | 0.0163 ± 0.00093 | 0.00447 ± 0.00018 | 0.00484 ± 7.1e-05
11 | EGTKAVTKYTSSK [Unmod H2B variant E G T K A V T K Y T S S K] |  |  |  |  |  |  |  |  | 0.00473 ± 0.00015 | 0.00681 ± 0.00052 | 0.00561 ± 0.00046 | 0.01276 ± 6.8e-05 | 0.00121 ± 0.00013 | 0.001712 ± 1.6e-05 | 0.000468 ± 9e-06 | 0.000923 ± 9.6e-06
12 | RKSAPATGGVKKP [Unmod H3 variant R K S A P A T G G V K K P] | 0.00398 ± 4.1e-05 | 0.0111 ± 0.0002 | 0.008 ± 0.00021 | 0.021 ± 0.00036 | 0.000831 ± 5.9e-05 | 0.001312 ± 1.3e-05 | 0.000529 ± 1.3e-05 | 0.000692 ± 7.3e-06 |  |  |  |  |  |  |  | 
13 | QDFKTDLRFQSSA [Unmod H3 variant Q D F K T D L R F Q S S A] | 0.00483 ± 6.5e-05 | 0.011 ± 0.00018 | 0.00973 ± 0.00021 | 0.0168 ± 0.0012 | 0.00276 ± 8.1e-05 | 0.00542 ± 0.0011 | 0.00157 ± 6.5e-05 | 0.00202 ± 3.2e-05 |  |  |  |  |  |  |  | 
14 | TGGKAPRKQLATK [Unmod H3 variant T G G K A P R K Q L A T K] | 0.00389 ± 0.00042 | 0.00729 ± 0.00021 | 0.00788 ± 0.00069 | 0.00985 ± 0.00081 | 0.00126 ± 8.1e-05 | 0.001541 ± 1.5e-05 | 0.000876 ± 2.6e-05 | 0.000807 |  |  |  |  |  |  |  | 
15 | ALQEACEAYLVGL [Unmod H3 variant A L Q E A C E A Y L V G L] | 0.00166 ± 5.9e-05 | 0.00148 ± 3.6e-05 | 0.00179 ± 2.8e-05 | 0.00163 ± 4.4e-05 | 0.0004342 ± 4.3e-06 | 0.000628 ± 6.7e-06 | 0.000393 ± 1.4e-05 | 0.000519 ± 5.6e-06 |  |  |  |  |  |  |  | 
16 | KHAVSEGTKAVTK [Unmod H2B variant K H A V S E G T K A V T K] |  |  |  |  |  |  |  |  | 0.00533 ± 0.00061 | 0.00738 ± 0.00021 | 0.00406 ± 5.6e-05 | 0.0122 ± 0.00094 | 0.000906 ± 6.3e-05 | 0.0012 ± 3.2e-05 | 0.000378 ± 7.5e-06 | 0.000865 ± 9e-06
17 | RKSAPSTGGVKKP [Unmod H3 variant R K S A P S T G G V K K P] | 0.002821 ± 2.4e-05 | 0.0103 ± 0.00037 | 0.00674 ± 8.2e-05 | 0.0212 ± 0.0031 | 0.000963 ± 5e-05 | 0.000799 ± 8.3e-06 | 0.000468 ± 9e-06 | 0.000634 |  |  |  |  |  |  |  | 
18 | EGTKAVTKYTSAK [Unmod H2B variant E G T K A V T K Y T S A K] |  |  |  |  |  |  |  |  | 0.0108 ± 0.00025 | 0.0351 ± 0.00073 | 0.00776 ± 0.00021 | 0.0322 ± 0.0032 | 0.00196 ± 9.7e-05 | 0.0028 ± 0.00015 | 0.000544 ± 1.7e-05 | 0.00115
19 | ATKAARKSAPSTG [Unmod H3 variant A T K A A R K S A P S T G] | 0.00285 ± 0.00016 | 0.00757 ± 0.00026 | 0.0164 ± 0.0095 | 0.00943 ± 0.00062 | 0.00109 ± 3.3e-05 | 0.001312 ± 1.3e-05 | 0.000695 ± 2.7e-05 | 0.000923 ± 9.6e-06 |  |  |  |  |  |  |  | 
20 | PRKQLATKAARKS [Unmod H3 variant P R K Q L A T K A A R K S] | 0.00345 ± 4.2e-05 | 0.0108 ± 0.00017 | 0.00722 ± 0.00031 | 0.0163 ± 0.00099 | 0.00119 ± 3.4e-05 | 0.0012 ± 1.2e-05 | 0.000785 ± 1.3e-05 | 0.000923 ± 9.6e-06 |  |  |  |  |  |  |  | 
